# In the supplement of paper PMC7669877:
# ± gives the uncertainty stated by the source.
# Test system: Candidatus Liberibacter solanacearum in potato hairy roots
# Assay: relative CLso titer (% of untreated control); higher = less inhibition of bacterial titer
# Conditions: 10 µM; 72 h
# Method: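 Primary screen of ~220 Spectrum collection (MicroSource) compounds at 10 µM (0.1% DMSO) on Candidatus Liberibacter solanacearum-infected potato hairy roots in multi-well plates (Gamborg B-5 medium, vacuum infiltrated, 21 °C, dark, 72 h). CLso titer was measured by qPCR of 16S rDNA normalised to potato RPL2 (2^-ddCq), pairwise-standardised against untreated controls, averaged over two biological replicates and expressed as % of untreated.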
row,SMILES,relative CLso titer [%]
1,O=C(O)CN(CCN(CC(=O)O)CC(=O)O)CC(=O)O,228 ± 120
2,CCOC(=O)c1cccc(N)c1,113 ± 8.9
3,Cc1cc(O)cc(C)c1Cl,30.8 ± 2.8
4,CO[C@@]1(NC(=O)C2SC(=C(C(N)=O)C(=O)O)S2)C(=O)N2C(C(=O)O)=C(CSc3nnnn3C)CS[C@@H]21 (some centres undefined),138 ± 17
5,CN1CCC[C@@H]1CCO[C@](C)(c1ccccc1)c1ccc(Cl)cc1,44.3 ± 12
6,O=C(N[C@H](CO)[C@H](O)c1ccc([N+](=O)[O-])cc1)C(Cl)Cl,57.2 ± 12
7,C=C1c2cccc(O)c2C(=O)C2=C(O)[C@]3(O)C(=O)C(C(N)=O)=C(O)[C@@H](N(C)C)[C@@H]3[C@@H](O)[C@H]12,79.1 ± 26
8,Cc1cccc(Nc2ccccc2C(=O)O)c1C,98.7 ± 20
9,C#C[C@]1(O)CC[C@H]2[C@@H]3CCC4=Cc5oncc5C[C@]4(C)[C@H]3CC[C@@]21C,154 ± 40
10,CCN(CC)C(=S)SSC(=S)N(CC)CC,82.7 ± 6
11,Nc1ccc(S(=O)(=O)Nc2cnc3ccccc3n2)cc1,80.23 ± 0.64
12,N=C(N)NC(=O)c1nc(Cl)c(N)nc1N,54.7 ± 1.4
13,Cn1c([N+](=O)[O-])cnc1COC(N)=O,81.53 ± 0.13
14,Nc1ccc(S(=O)(=O)c2ccc(N)cc2)cc1,94.3 ± 19
15,CCN1CCC[C@H]1CNC(=O)c1cc(S(N)(=O)=O)ccc1OC,118 ± 86
16,CCN(CC)C(=O)[C@@]1(c2ccccc2)C[C@H]1CN,48.9 ± 6
17,O=C(O)c1ccccc1C(=O)Nc1ccc(S(=O)(=O)Nc2nccs2)cc1,102 ± 3.3

row,SMILES,relative CLso titer [%]
1,CCCNC(=O)NS(=O)(=O)c1ccc(Cl)cc1,38.9 ± 4.5
2,CN(C)CCC=C1c2ccccc2CCc2ccccc21,49 ± 2.5
3,COC(=O)C1=C(C)NC(C)=C(C(=O)OCCN(C)Cc2ccccc2)C1c1cccc([N+](=O)[O-])c1 (centres undefined),121 ± 15
4,CCCCCCCCNC(C)C(O)c1ccc(SC(C)C)cc1 (centres undefined),80.3 ± 5.9
5,CC12CC3CC(C)(C1)CC(N)(C3)C2,63.3 ± 31
6,COc1ccc(NS(=O)(=O)c2ccc(N)cc2)nn1,116.5 ± 0.47
7,CCCN(CCC)C(=O)C(CCC(=O)O)NC(=O)c1ccccc1 (centres undefined),52.8 ± 27
8,C/C=C(/C(=C/C)c1ccc(O)cc1)c1ccc(O)cc1,108 ± 17
9,CC(C)(Oc1ccc(CCNC(=O)c2ccc(Cl)cc2)cc1)C(=O)O,153 ± 64
10,O=C1c2cccc(O)c2C(=O)c2c(O)cccc21,82.5 ± 46
11,Oc1ccc(Cl)c2cccnc12,36.8 ± 11
12,COC(=O)Nc1nc2cc(C(=O)c3cccs3)ccc2[nH]1,79.7 ± 6.4
13,C[C@@H]1O[C@@H]1P(=O)(O)O,155 ± 15
14,CN(C)CCOC(c1ccccc1)c1ccccc1,55.8 ± 26
15,NCCCC[C@H](N[C@@H](CCc1ccccc1)C(=O)O)C(=O)N1CCC[C@H]1C(=O)O,105 ± 33
16,CCOc1ccc(Cc2cc([C@@H]3O[C@H](CO)[C@@H](O)[C@H](O)[C@H]3O)ccc2Cl)cc1,99 ± 3
17,CC1=C(C(=O)O)N2C(=O)[C@@H](NC(=O)[C@H](N)C3=CCC=CC3)[C@H]2SC1,114 ± 86
